Assay outcomes from PubChem BioAssay.
This is a sample that favours compounds with a hit; in the whole collection about 3.3% have one here.
HCV inh: blocks hepatitis C virus; AID 651820; Potency, µM (titrated, usually from 41.8 µM), most hits filed as inhibitors; actives 3.4% (n = 340,000); Huh7.5.1 HCVcc-Cre infection, luciferase reporter, 44 h
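A cell-based infection assay in which seeded cells (1,000 per well) receive test compound after 4 h, are inoculated with HCVcc-Cre at approximately 0.5 moi, and are incubated 44 h before luminescence detection.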
VACV mCherry inh: vaccinia inhibition (mCherry reporter); Vaccinia virus mCherry reporter infection, fluorescence; Potency, µM (doses to about 36.5 µM), actives largely listed as inhibitors; AID 720579; actives 0.63% (n = 310,000); calls by dose curve; tested in A549 cells; note: nearly all actives have a fitted effect of over 35% in size
VACV Venus inh: vaccinia inhibition (Venus reporter); Vaccinia virus Venus reporter expression, fluorescence; Potency, µM (top dose mostly 36.5 µM), actives largely listed as inhibitors; actives 0.46% (n = 330,000); AID 720580; calls by dose curve; tested in A549 cells; note: nearly all actives have a fitted effect of over 30% in size
HCV inh confirm: HCV inhibition, cherry-pick confirmation. shares compounds with HCV inh. HCVcc-Cre infectious virus cell assay, luciferase, inhibition. actives 78% (n = 640). Potency, µM (titrated, usually from 41.8 µM), usual class: inhibitors; note: nearly all actives have a fitted effect of over 80% in size
HCV cytotox: toxic to HCV host cells, flagging false HCV inhibitors. actives 22% (n = 640). Potency, µM (highest dose often 41.8 µM), hits mostly inhibitors. shares compounds with HCV inh. HCV host cell line cytotoxicity counterscreen;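 note: 44 h compound exposure; nearly all actives have a fitted effect of over 55% in size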
Numbers stand for hits; i = inactive; ? = inconclusive; nt = no result given. Unless noted, calls come from the whole dose curve; as a rule, active = well fitted curve in the direction sought with a large enough effect; inconclusive = small, poorly fitted or top-dose-only effect, or another doubt; inactive = no such curve, though single readings can be large; an effect the other way counts as inactive or inconclusive.

SMILES | HCV inh | VACV mCherry inh | VACV Venus inh | HCV inh confirm | HCV cytotox
COc1ccc2c(CNCCc3cccs3)c(C(=O)O)n(Cc3ccccc3)c2c1 | nt | i | i | nt | nt
CCCNC(=O)C1(CC2CC(c3ccccc3)=NO2)CCN(C(=O)C2CCCC2)CC1 (stereo not given) | i | i | i | nt | nt
CN(CCC#N)c1ccc(/C=C/c2ccnc3ccccc23)cc1 | nt | i | i | nt | nt
COc1ccc(OC)c(C2CC(=O)Nc3c2c(=O)[nH]c2nc4ccccc4n32)c1 (stereo not given) | nt | i | i | nt | nt
C/C(=N\NC(=S)Nc1cc(S(=O)(=O)N2CCOCC2)ccc1Cl)c1ccccc1F | ? | i | i | 22.3µM | ?
O=c1c(-c2ccc(O)cc2)coc2cc(O)cc(O)c12 | 0.891µM | 11.2µM | ? | i | i
C[C@H]1CCC/C=C/[C@@H]2C[C@H](O)C[C@H]2[C@@H](O)/C=C/C(=O)O1 | ? | i | ? | nt | nt
O=C(OCc1ccccc1)c1cc(S(=O)(=O)N2CCCCC2)ccc1N1CCOCC1 | ? | i | i | nt | nt
CCOc1ccc(S(=O)(=O)N2CCCCC2)cc1NC(=O)C1CCC1 | i | i | i | nt | nt
CNc1c(Br)cc(/C=C2\C=Cc3ccccc32)cc1Br | nt | i | i | nt | nt
CCC(C)c1ccccc1N1CC(C(=O)Nc2cccc(S(=O)(=O)N3CCOCC3)c2)CC1=O (stereo not given) | i | i | i | nt | nt
COc1ccc2nc(C)c3cc(C)oc3c2c1 | 8.91µM | i | i | 22.3µM | i
CCOC(=O)C1CCN(C(=O)c2ccc(S(=O)(=O)Nc3ccccc3Cl)cc2)CC1 | i | i | i | nt | nt
COC(=O)c1c(-c2cccs2)csc1NC(=O)c1ccc(Cl)cc1 | nt | i | i | nt | nt
CN(CC(=O)NCCc1ccc(S(N)(=O)=O)cc1)Cc1ccc(Cl)cc1Cl | 7.08µM | i | i | 8.87µM | 17.7µM
Cc1ccc(-n2c(SCC(=O)Nc3ccc(N4CCOCC4)cc3)nc3ccccc3c2=O)cc1 | ? | i | i | ? | i
COc1ccc(CN(C)C(=O)c2cnc(OC)cc2C(F)(F)F)c(OC)c1 | i | nt | nt | nt | nt
